A selection: hits, their analogues and other compounds. The true share with any hit is near 7.3%.
HCV inhibitor: qHTS Assay for Inhibitors of Hepatitis C Virus (HCV); AID 651820, 2012; 340,000 compounds, 3.4% hits; Huh7.5.1 HCVcc-Cre infection, luciferase reporter, 44 h; Potency, µM (titrated, usually from 41.8 µM), without a hit: at the highest dose activity change, negative = inhibition, actives largely listed as inhibitors; note: potency is the fitted concentration of half-maximal effect
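Luciferase read-out (15 sec integration) after a 15 min room-temperature substrate step quantifies HCVcc-Cre infection. Cells, 1,000 per well, had compound added 4 h post-plating, then virus at ~0.5 moi, and were cultured 44 h.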
AmpC inh no detg: qHTS Inhibitors of AmpC Beta-Lactamase (assay without detergent) | 330,000 compounds, 0.52% hits | AmpC nitrocefin hydrolysis, absorbance 480 nm, 0.0001% Triton | Potency, µM (doses to about 57.1 µM), inactives show at the top dose activity change, negative = inhibition, actives largely listed as inhibitors;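 note: potency is the fitted concentration of half-maximal effect; plate controls were no compound for no effect and no enzyme for full effect; nearly all actives have a fitted effect of over 20% in size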
Target sequence (P00811 whole entry, looked up): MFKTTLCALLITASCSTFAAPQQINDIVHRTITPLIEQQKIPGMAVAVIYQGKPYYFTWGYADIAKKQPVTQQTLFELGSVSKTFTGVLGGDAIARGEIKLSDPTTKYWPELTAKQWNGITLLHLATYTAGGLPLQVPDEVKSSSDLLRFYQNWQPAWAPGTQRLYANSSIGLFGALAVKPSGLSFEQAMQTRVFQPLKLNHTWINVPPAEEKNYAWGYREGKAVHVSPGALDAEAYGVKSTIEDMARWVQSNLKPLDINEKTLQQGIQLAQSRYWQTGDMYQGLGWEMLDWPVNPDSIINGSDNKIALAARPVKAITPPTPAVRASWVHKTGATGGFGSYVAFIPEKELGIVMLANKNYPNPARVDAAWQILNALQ
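20 mM phosphate pH 7.0 + 0.01% (detergent screen) or 0.0001% Triton X-100; 5.3 nM AmpC reagent; cpd preinc 15 min RT; nitrocefin (800 uM stock) to start; A480 q20 s × 4 min; Activity was normalised to no-enzyme and no-compound control wells.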
HCMV antiviral: qHTS Assay for inhibitors of the human cytomegalovirus (HCMV); HFF cells, HCMV-luciferase reporter, 72 h; hits give low values; activity change, negative = inhibition, % at 57.5 µM; 410,000 compounds, 4.5% hits; AID 1259415, 2018; in the data active = activity change below about -60%; inconclusive = no clear call, values can overlap the other calls; inactive = above about -39%
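Screen run at 2 compound doses on HFFs infected with reporter HCMV, MOI 1 PFU/cell. Luciferase activity from cell lysates at 72 h post infection gave inhibition relative to buffer-only and Salinomycin wells.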
FMDV inh: High Throughput Screening for Foot and Mouth Disease Virus Antivirals | FMDV antiviral cell-based qHTS | Potency, µM (series often up to 57.9 µM), for the others: at the highest dose activity change, negative = inhibition, hits mostly inhibitors | 410,000 compounds, 1.2% hits; calls by dose curve; tested in HEK293T cells; note: read-out not given here; potency is the fitted concentration of half-maximal effect; nearly all actives have a fitted effect of over 45% in size
AmpC inh detg: qHTS Inhibitors of AmpC Beta-Lactamase (assay with detergent); P00811; AmpC hydrolysis of nitrocefin, absorbance 480 nm, 0.01% Triton; Potency, µM (top dose mostly 114 µM), for inactives: top-dose activity change, negative = inhibition, usual class: inhibitors; 370,000 compounds, 0.041% hits;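 note: potency is the fitted concentration of half-maximal effect; 0% = no-compound wells and -100% = no-enzyme wells; nearly all actives have a fitted effect of over 25% in size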
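20 mM phosphate pH 7.0 + 0.01% (detergent screen) or 0.0001% Triton X-100; 5.3 nM AmpC reagent; cpd preinc 15 min RT; nitrocefin (800 uM stock) to start; A480 q20 s × 4 min; Activity was normalised to no-enzyme and no-compound control wells.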
Numbers without * were called inactive; ? = inconclusive; . = no result shown. Unless noted, calls come from the whole dose curve; as a rule, active = well fitted curve in the direction sought with a large enough effect; inconclusive = small, poorly fitted or top-dose-only effect, or another doubt; inactive = no such curve, though single readings can be large; an effect the other way counts as inactive or inconclusive. Unless noted, % is set by controls: 0 for no effect and ±100 for the full control effect.

SMILES	HCV inhibitor	AmpC inh no detg	HCMV antiviral	FMDV inh	AmpC inh detg
Cc1ccc(CN(Cc2cc3cc4c(cc3[nH]c2=O)OCCO4)Cc2nnnn2Cc2ccco2)cc1	?	-16%	-34	-14%	5%
CC(=O)c1cccc(NC(=O)c2ccc3c(c2)CCCC3)c1	11µM*	-13%	121	35%	-7%
CCCCc1c(-c2ccccc2OC)ncn1CCc1ccccc1	.	.	-33	?	.
COC(=O)c1c(NC(=O)CSc2ncnc3[nH]ncc23)sc2c1CCC2	6%	-16%	-81*	5%	0%
CCOC(=O)c1ccccc1NC(=O)Cn1c(-c2nonc2N)nc2ccccc21	?	-37%	-74*	0%	?
Cc1cc(S(=O)(=O)N(Cc2ccc(F)cc2)CC2CCCO2)ccc1-n1cnnn1 (stereo unspecified)	2%	46%	-3	.	?
CC(C)(C)OC(=O)CNC(=O)c1nc[nH]c1C(=O)NCc1ccc(CNC(=O)OC(C)(C)C)cc1	?	105%	46	?	-13%
Cc1n[nH]c(C)c1S(=O)(=O)N1CCCC(C(=O)Nc2nccs2)C1 (stereo unspecified)	-12%	-12%	-98*	0%	-11%
COC(=O)C1=C(C)NC(C)=C(C(=O)OCCN2CCN(C(c3ccccc3)c3ccccc3)CC2)C1c1cccc([N+](=O)[O-])c1 (stereo unspecified)	.	.	-64*	.	.
Cc1cccnc1C(NC(=O)C1CCN(Cc2cn(C)c3ccccc23)CC1)c1ccc(Cl)cc1 (stereo unspecified)	.	.	7	0%	.
COC(=O)C1=C(C)N(Cc2cccc(C(F)(F)F)c2)C(=NCc2ccc3c(c2)OCO3)NC1c1cccc(F)c1 (stereo unspecified)	.	.	-24	.	.
Cc1nc(C)c(-c2ccc(SCc3ccc([N+](=O)[O-])cc3)nn2)s1	32µM*	106%	?	-29%	0%
O=C(CCSc1nc(-c2ccc3c(c2)OCO3)cc(C(F)(F)F)n1)NCc1ccccc1	?	-13%	-3	-8%	4%
CCC1CN(Cc2cccn2-c2ccccn2)Cc2cc(OC)ccc2O1 (stereo unspecified)	.	.	.	26%	.
O=S1(=O)N[C@@H](Cc2ccccc2)COc2cc(N3CCOCC3)ccc21	.	.	10	.	.
Oc1cc(-c2nc3ccccc3s2)cc2c1OCCN(Cc1cccn1-c1ccc(Cl)cn1)C2	.	.	.	26%	.
COc1ccc(NC(=O)Cc2ccccc2)cn1	16%	-16%	-30	14%	1%
COc1ccc(CCNS(=O)(=O)c2ccc3c(c2)NC(=O)C(C)S3)cc1OC (stereo unspecified)	25µM*	1%	-20	-16%	-9%
Oc1ccccc1C(Nc1nccs1)c1ccc2cccnc2c1O (stereo unspecified)	4.5µM*	-58%	-93*	-14%	-8%
CCN(CC(=O)NCc1ccc(F)cc1)C(=O)COc1ccc(C)c(C)c1	?	10%	-65*	8%	-4%
CC(C)n1cc(/C=C/c2cc[n+](C)cc2)c2ccccc21	32µM*	15%	-95*	?	-8%
CC(=O)Nc1c(Cl)cc2c(c1Cl)C(=O)c1ccccc1-2	11µM*	.	-39	17%	.
O=C(NCC1CCCN(Cc2ccccc2F)C1)c1cccc(C(F)(F)F)c1 (stereo unspecified)	11µM*	21%	?	-25%	5%
CCN(c1ccccc1)S(=O)(=O)c1ccc(Cl)c(NC(=O)CN(C)Cc2cccc(F)c2)c1	8.9µM*	.	?	-20%	.
COc1ccc(CNCc2cn(-c3cccc(F)c3)nc2-c2ccc(C)o2)cc1	10µM*	-13%	-26	-17%	8%
SMILES	HCV inhibitor	AmpC inh no detg	HCMV antiviral	FMDV inh	AmpC inh detg
COCCN(C(=O)COC(=O)/C=C/c1ccco1)c1c(N)n(Cc2ccccc2)c(=O)[nH]c1=O	1%	4%	12	-19%	?
Cc1nc(C(C)NC(=O)c2cc(COc3ccc(C)c(C)c3)on2)c(C)s1 (stereo unspecified)	?	69%	0	60%	0%
COc1ccc([N+](=O)[O-])cc1NC(=O)c1cccs1	11µM*	-14%	?	-2%	-3%
COc1ccnc(Oc2cccc(C(F)(F)F)c2)c1C(=O)N/C=N/OCc1ccccc1F	11µM*	136%	-11	?	9%
COc1ccccc1-c1nc2c(c(SCC(=O)Nc3ccc(C)c(C)c3)n1)Cc1c(CO)cnc(C)c1O2	.	.	-76*	-27%	-2%
CCC1=C(CC2NCCc3ccccc32)CC2c3cc(OC)c(OC)cc3CCN2C1 (stereo unspecified)	?	.	-100*	?	.
Cc1noc(/C=C/N(C)C)c1S(=O)(=O)N1CCN(c2ccc(F)cc2)CC1	-7%	1%	-62*	-10%	1%
O=C(COc1ccc(C(=O)c2ccc(F)cc2)cc1)Nc1cccc(S(=O)(=O)N2CCOCC2)c1	6.3µM*	-14%	-18	32µM*	.
CCN(C(=O)COC(=O)c1ccc(=O)n(Cc2ccccc2)n1)C1CCCCC1	24%	-7%	-28	-6%	2%
CCOc1cccc(CN2CCC(N3CCC(C(=O)NCC4CCCO4)CC3)CC2)c1 (stereo unspecified)	-22%	35%	10	-11%	-3%
CCc1ccc(C(=O)c2cn(CC(=O)Nc3ccc(F)c(F)c3)c3cc(OC)c(OC)cc3c2=O)cc1	.	.	-67*	?	-13%
O=c1cc(Nc2ccc3c(c2)OCO3)[nH]c(=O)n1-c1ccc(Br)cc1	?	-21%	-78*	.	?
CCc1ccc2c(c1)c(=O)c(S(=O)(=O)c1ccccc1)cn2CC(=O)Nc1cc(C)ccc1C	.	.	-14	-7%	0%
CCCNC(=O)C1(C)CCN1C(=O)C/C=C/c1ccccc1 (stereo unspecified)	.	.	96	-14%	.
COc1ccc(CCNC(=O)c2c(C)oc3ncn(CC(C)C)c(=O)c23)c(OC)c1	.	.	11	0%	20%
O=c1[nH]cncc1OCc1ccccc1	-6%	.	-14	-10%	.
CCOc1ccccc1C(=O)Nc1c(C(=O)Nc2ccc(F)cc2)oc2ccccc12	.	.	-62*	-19%	4%
COc1cc(F)ccc1-c1csc(C(C)(NC(C)=O)c2ccccc2)n1 (stereo unspecified)	.	.	48	-21%	.
CCNCc1cc(Cl)c(OCc2ccccc2)c(OCC)c1	?	21%	?	0%	-1%
COc1ccc(NC(=O)c2cc3c(Cl)nc4ccccc4c3s2)cc1OC	?	-25%	-83*	?	-9%
COc1cccc(Cn2cccc(NC(=O)Nc3ccc(C#N)cc3)c2=O)c1	4µM*	-20%	-66*	18µM*	-15%
Cc1ccc2nc(Cl)c3cc(C(=O)NCCCN4CCCC4)sc3c2c1	8.9µM*	71%	-35	-2%	-1%
COc1ccc(CN2C(=NC(=O)C3CCCCC3)SC3CS(=O)(=O)CC32)cc1 (stereo unspecified)	2%	-6%	-30	-12%	1%
CS(=O)(=O)N(Cc1nc(-c2ccc(F)cc2)no1)c1ccccc1Cl	-14%	-3%	-29	0%	?
Cc1ccc(C(=O)NC(=S)Nc2ccc(-c3ccc(CO)o3)cc2)cc1	?	25µM*	?	-3%	6%
O=C(Cc1ccccc1F)Nc1ccc2c(c1)CCC2	-3%	-25%	-15	51%	3%
COCCOc1ccc(C(F)(F)F)cc1NC(=O)c1ccccc1	-5%	-20%	13	8%	-13%

Bioassay records as filed in PubChem.
